Test results published in PubChem BioAssay (NCATS).
Records with an inconclusive call do not appear. Activity calls are given as the source filed them. Calls follow the shape of the dose curve; as a rule, active = well fitted activation curve with a large enough effect; inconclusive = small, poorly fitted or top-dose-only effect; inactive = flat fitted curve, though single readings scatter.

assay: Primary redox qHTS assay for identification of artifact compounds. (AID 1845223); settings: Amplex Red/HRP redox cycling with DTT, fluorescence; series mostly up to 53.8 µM; redox activity (% of DA3003): at the top concentration;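 as to redox activity (% of DA3003): 0% = DMSO and 100% = reference compound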
Outline: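 Redox-cycling detection via DTT (250 uM final) oxidation coupled to Amplex Red (25 uM)/HRP (250 mU/mL) in HBSS. 15 min preincubation plus 30 min after DTT, room temperature. Ex/Em 525/598 nm; 4-parameter Hill fit against DMSO and 10 uM DA3003.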
Potency is read from the fitted curve at half-maximal effect.

Compound | redox activity (% of DA3003) | Potency
COC(=O)C(CC1CCCC1)c1ccc(S(C)(=O)=O)cc1 (stereo unspecified) | -0.636% (inactive) | –
CC(C)/C=C1/NC(=O)C(C(C)C)n2c1nc1c(O)cccc1c2=O (stereo unspecified) | -1.1% (inactive) | –
O=C(O)/C=C/c1ccc(O[C@@H]2O[C@H](CO)[C@@H](O)[C@H](O)[C@H]2O)cc1 | -18.1% (inactive) | –
CC1CCCCCCCc2cc(O)cc(O)c2C(=O)O1 (stereo unspecified) | 8.18% (inactive) | –
CSC(=O)OCC1=C[C@@H]2OC(=O)C3=CO[C@@H](O[C@@H]4O[C@H](CO)[C@@H](O)[C@H](O)[C@H]4O)[C@H]1[C@@H]32 | -15.9% [at 25.6 µM] (inactive) | –
C=C1C[C@]23C[C@H]1CC[C@H]2[C@]1(C)CC[C@H](O)[C@@](C)(C(=O)O)[C@H]1[C@@H]3C(=O)O | 19.7% (inactive) | –
C[C@@H]1O[C@@H](O[C@H]2[C@H](OC(=O)[C@]34CCC(C)(C)C[C@H]3C3=CCC5[C@@]6(C)CC[C@H](O[C@@H]7O[C@H](CO[C@@H]8OC[C@H](O)[C@H](O)[C@H]8O[C@@H]8OC[C@@H](O)[C@H](O)[C@H]8O)[C@@H](O)[C@H](O)[C@H]7O)C(C)(C)C6CC[C@@]5(C)[C@]3(C)C[C@H]4O)O[C@H](CO)[C@@H](O)[C@@H]2O)[C@H](O[C@@H]2O[C@H](CO)[C@@H](O)[C@H](O)[C@H]2O)[C@H](O)[C@H]1O[C@@H]1OC[C@@H](O)[C@H](O[C@@H]2OC[C@@H](O)[C@H](O)[C@H]2O)[C@H]1O (stereo partly specified) | 13.7% [at 6.41 µM] (inactive) | –
CC(C)=CCC[C@](C)(O[C@@H]1O[C@H](CO)[C@@H](O)[C@H](O)[C@H]1O)[C@H]1CC[C@]2(C)[C@@H]1[C@H](O)CC1[C@@]3(C)CC[C@H](O)C(C)(C)C3[C@@H](O[C@@H]3O[C@H](CO)[C@@H](O)[C@H](O)[C@H]3O[C@@H]3O[C@@H](C)[C@H](O)[C@@H](O)[C@H]3O)C[C@]12C (stereo partly specified) | 5.49% [at 11.5 µM] (inactive) | –
CC(C)(O)/C=C/C(=O)[C@](C)(O)[C@H]1[C@H](O)C[C@@]2(C)[C@@H]3CC=C4[C@@H](C=C(O[C@@H]5O[C@H](CO)[C@@H](O)[C@H](O)[C@H]5O)C(=O)C4(C)C)[C@]3(C)C(=O)C[C@]12C | 12.3% [at 25.6 µM] (inactive) | –
C[C@H]1CCN2C[C@]34C[C@@]5(C(=O)Nc6c5ccc5c6OC=CC(C)(C)O5)C(C)(C)C3C[C@]12C(=O)N4C (stereo partly specified) | 4.29% [at 25.6 µM] (inactive) | –
O=C(/C=C/c1ccc(O)c(O)c1)O[C@@H]1[C@@H](O)[C@H](OC2CCCCC2O)O[C@H](CO)[C@H]1O (stereo partly specified) | -2.02% [at 25.6 µM] (inactive) | –
COc1cc(/C=C/C(=O)O[C@@H]2O[C@H](CO)[C@@H](O)[C@H](O)[C@H]2O)ccc1O | -9.44% (inactive) | –
CC(=O)/C=C/C1(O)C(C)CC(O[C@@H]2O[C@H](CO)[C@@H](O)[C@H](O)[C@H]2O)CC1(C)C (stereo partly specified) | -0.116% [at 25.6 µM] (inactive) | –
CC(=O)OC1CC2C(C)(C)C(=O)C=CC2(C)C2CC(=O)C3=C(CCC3C3=CC(O)OC3=O)C12C (stereo unspecified) | 19.9% [at 25.6 µM] (inactive) | –
C=C(CCO)C(=O)OCC1OCC(OC(=O)C(=C)CCO[C@@H]2O[C@H](COC(=O)C(=C)CCO[C@@H]3O[C@H](CO)[C@@H](O)[C@H](O)[C@H]3O)[C@@H](O)[C@H](O)[C@H]2O)C(O)C1O (stereo partly specified) | -17.1% [at 25.6 µM] (inactive) | –
CCC1OC(=O)C(C)CC(C)C(=O)/C(C)=C/C(C)C(=O)/C=C/C1(C)O (stereo unspecified) | -0.882% (inactive) | –
CC(C)C1(O)C=C2C(=O)CC3C(C)(C(=O)O)CCCC3(C)C2CC1 (stereo unspecified) | -15% (inactive) | –
CC(NC(=O)c1ccccc1N)C(=O)O (stereo unspecified) | -17.1% (inactive) | –
CC(=O)/C=C/[C@H]1[C@](C)(O)[C@@H](O)[C@H](O)C2C(C)(C)CCC[C@@]21C (stereo partly specified) | 15.8% (inactive) | –
CO[C@@H]1[C@]2(O)C(=O)N3/C=C\C(C)(C)c4[nH]c5ccccc5c4/C=C\3C(=O)N2[C@]23[C@H](CO)C(C)(C)N2c2ccccc2[C@]13O | 5.57% [at 25.6 µM] (inactive) | –
CC(=O)NC1C(OC2CCC3(C)C(CCC4(C)C3CC=C3C5CC(C)(C)CCC5(C(=O)O)C(O)CC34C)C2(C)C)OC(CO)C(O)C1O (stereo unspecified) | 15.3% [at 25.6 µM] (inactive) | –
COC(=O)C(CC1(OC(=O)C(C)C)c2ccccc2N2C(=O)C(C)(C)N(O)C21)n1cnc2ccccc2c1=O (stereo unspecified) | -0.197% [at 25.6 µM] (inactive) | –
OC[C@H]1O[C@@H](OCc2ccccc2)[C@H](O)[C@@H](O)[C@@H]1O | -0.91% (inactive) | –
COc1cc(/C=C/C(=O)O)ccc1O[C@@H]1O[C@H](CO)[C@@H](O)[C@H](O)[C@H]1O[C@@H]1OC[C@](O)(CO)[C@H]1O | -16.6% [at 25.6 µM] (inactive) | –
CC(=O)OC1(C)CC(O)C2(O)C=COC(OC3OC(CO)C(O)C(O)C3O)C12 (stereo unspecified) | -17.3% [at 25.6 µM] (inactive) | –
C[C@@H]1O[C@@H](O[C@H]2[C@H](Oc3cc(O)c(C(=O)CCc4ccc(O)cc4)c(O)c3)O[C@H](CO)[C@@H](O)[C@@H]2O)[C@H](O)[C@H](O)[C@H]1O | – | 10.6 µM (active)
